# Screening data: PubChem BioAssay, National Center for Advancing Translational Sciences (NCATS)
# TDP1 inh: blocks human tyrosyl-DNA phosphodiesterase 1; Q9NUW8; recombinant TDP1, AlphaScreen DNA substrate cleavage; Potency, µM (top dose mostly 130 µM), actives largely listed as inhibitors; 350,000 compounds, 0.28% hits; note: nearly all actives have a fitted effect of over 40% in size
# Target sequence (Q9NUW8 whole entry, looked up): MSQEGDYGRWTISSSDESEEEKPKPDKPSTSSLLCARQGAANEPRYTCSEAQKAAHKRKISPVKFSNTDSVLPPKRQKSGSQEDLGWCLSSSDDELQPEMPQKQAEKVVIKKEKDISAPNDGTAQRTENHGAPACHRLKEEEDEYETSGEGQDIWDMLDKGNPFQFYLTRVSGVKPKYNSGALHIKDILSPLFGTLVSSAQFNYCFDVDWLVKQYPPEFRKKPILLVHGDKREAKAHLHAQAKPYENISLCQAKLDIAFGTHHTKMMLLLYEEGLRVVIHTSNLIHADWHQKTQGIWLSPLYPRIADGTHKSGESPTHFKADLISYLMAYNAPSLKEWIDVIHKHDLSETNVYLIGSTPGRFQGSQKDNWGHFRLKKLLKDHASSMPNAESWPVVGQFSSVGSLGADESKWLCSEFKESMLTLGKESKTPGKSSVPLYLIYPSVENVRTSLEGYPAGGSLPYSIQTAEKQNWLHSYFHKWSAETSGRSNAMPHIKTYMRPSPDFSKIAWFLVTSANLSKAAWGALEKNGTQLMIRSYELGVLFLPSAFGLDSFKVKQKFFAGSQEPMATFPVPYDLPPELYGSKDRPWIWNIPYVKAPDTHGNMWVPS
#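 Recombinant E. coli-expressed Tdp1 (1 nM) preincubated with compound 15 min at RT, then 5'-biotin/3'-phosphotyrosine-FITC DNA substrate (15 nM) added for 5 min. AlphaScreen beads (10 ug/ml) added, 10 min RT; tyrosine-FITC cleavage read as signal loss.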
# DT40 TDP1 CPT: growth inhibition of DT40 Tdp1-/-;hTDP1 cells with camptothecin (screen for TDP1 inhibitors). 420,000 compounds, 12% hits. Potency, µM (highest dose often 46.2 µM), hits mostly inhibitors. chicken DT40 Tdp1-/-;hTDP1 cells + 20 nM CPT, ATP luminescence, 48 h; note: nearly all actives have a fitted effect of over 55% in size
#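 Chicken DT40 Tdp1-/- cells stably complemented with human TDP1 were seeded at 400 cells/well in medium containing 20 nM camptothecin, exposed to pin-transferred compounds, and grown at 37 °C for at least 48 hr. Viability was read as ATP luminescence.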
# ELG1 repair inh: inhibitors of ELG1-dependent DNA repair in HEK293T cells; HEK293T ELG1-luciferase reporter, luminescence, 16 h; DNA damage induced by 5-fluorouridine; Potency, µM (highest dose often 46.1 µM), most hits filed as inhibitors; 330,000 compounds, 2.3% hits; AID 504467; note: nearly all actives have a fitted effect of over 55% in size
#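 DMSO vehicle served as the neutral condition. Each well held 2,000 cells given 5-fluorouridine plus compound; after 16 hr at 37 °C/5% CO2, ONE-Glo was added and luciferase measured 30 min later.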
# Giardia kill: kills Giardia lamblia | activity change, % at 7.66 µM, hits read low | AID 540267 | Giardia lamblia trophozoite viability | 340,000 compounds, 0.15% hits; in the data active = activity change below about -80%; inconclusive = between about -30% and that limit;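 note: parasites exposed to compound for two days anaerobically before the ATP read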
#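 Giardia trophozoites, 100 cells per well, were exposed to compounds for 48 hrs at 37 deg C under anaerobic conditions; viability was then read as ATP content by bioluminescence after 15-30 min at room temperature.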
# DT40 TDP1 no CPT: qHTS for Inhibitors of human tyrosyl-DNA phosphodiesterase 1 (TDP1): qHTS in cells in absence of CPT; Potency, µM (series often up to 46.2 µM), hits mostly inhibitors; DT40 Tdp1-/- hTDP1 cells, no CPT, ATP luminescence, 48 h; 420,000 compounds, 15% hits; note: nearly all actives have a fitted effect of over 55% in size
#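 Growth kinetics read by CellTiter-Glo luminescence after ≥48 hr at 37 °C. Cells: DT40 Tdp1-/- stably carrying human TDP1, 400 per well, compound exposure in the absence of CPT (DMSO vehicle).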
# IL-1B inflam inh: blocks inflammasome-driven IL-1 beta release; THP-1 LPS/ATP IL-1B secretion, AlphaLISA, 16 h; hits give low values; activity change, % at 57.5 µM; 360,000 compounds, 4.7% hits; in the data active = activity change below about -50%; inconclusive = mostly about -30% to -49%
#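 THP-1 cells pretreated 1 hr with compounds (up to 57.5 uM final), then stimulated with LPS (250 ng/mL final) plus ATP (1.25 mM final); secreted IL-1B measured by AlphaLISA after 16 hr, decreased signal indicating inhibition.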
# A number is an active result; 0 = inactive; ? = inconclusive; - = no result shown; [ ] = another dose, or the depositor's remark. Compounds with a hit are over-represented: about 19% of the library has one in this group of screens. Unless noted, calls come from the whole dose curve; as a rule, active = well fitted curve in the direction sought with a large enough effect; inconclusive = small, poorly fitted or top-dose-only effect, or another doubt; inactive = no such curve, though single readings can be large; an effect the other way counts as inactive or inconclusive.
SMILES,TDP1 inh,DT40 TDP1 CPT,ELG1 repair inh,Giardia kill,DT40 TDP1 no CPT,IL-1B inflam inh
O=C(CN(c1ccccc1)S(=O)(=O)c1ccccc1)NCCSCc1ccco1,28.2µM,0,0,0,0,0
Cc1ccc(N2C(=O)c3oc4ccccc4c(=O)c3C2c2cccc(O)c2)nc1 (centres undefined),-,20.6µM,-,0,?,0
COc1ccccc1NC(=O)Nc1nc(C(N)Cc2ccc(C(F)(F)F)cc2)cs1 (centres undefined),-,13µM,-,-,15µM,0
CN1CCCC1CCNc1ccc2oc3ccccc3c(=O)c2c1 (centres undefined),-,?,?,0,?,-79
Cc1ccc(C(=O)NCCOc2ccc(Cl)cc2)cc1,-,0,?,0,0,0
CCCOc1ccc(CNC(=S)N/N=C/c2ccc([N+](=O)[O-])cc2)cc1,0,?,0,0,20.6µM,0
CC1(C)C2CCC1(C)C(SC(=N)N)C2 (centres undefined),-,21µM,-,0,?,-82
O=C(CN1CCN(Cc2ccccc2)CC1)Nc1ccc(Br)cc1,-,?,0,0,20.6µM,0
Cc1ccc(C)c(OCC(=O)Nc2ccc(C(=O)O)cc2NC(=O)COc2cc(C)ccc2C)c1,0,?,0,0,?,0
CN(C)C(=O)c1ccc(-c2ccc3ncnc(NC4CCNCC4)c3c2)cc1,0,0,-,-,0,-
CCc1ccc(S(=O)(=O)/N=C2\C=C(Nc3ccc(C(=O)O)cc3)C(=O)c3ccccc32)cc1,0[0.0935 µM],18µM,4.6µM,0,23µM,-99
CCCCn1cc(S(=O)(=O)c2ccc(OC)cc2)c(=O)c2cc(F)c(N3CCCC3)cc21,0,12µM,-,-,10µM,-
CC1(C)CC(=O)c2c(nc(SCC(=O)Nc3nsc(-c4ccccc4)n3)c(C#N)c2-c2ccccc2)C1,0,5.2µM,?,0,4.6µM,?
CCOC(=O)c1noc2ncnc(Nc3cccc(OC)c3)c12,0,0,-,-,0,-
CC(C)NCCOc1cccc(Br)c1,0,0,0,0,0,0
Cc1noc(C)c1-c1ccc2ncnc(NC3CC3)c2c1,-,?,-,-,21µM,-
CCOC(=O)C1CCCN(CC(=O)NC2=Nc3ccccc3N=C(C)C2c2ccccc2)C1 (centres undefined),0,?,?,0,?,0
CC(=O)Nc1ccc(CC(=O)NCCC(c2ccccc2)c2ccccc2)cc1,0,16µM,0,0,18µM,0
Cc1ccc(CNC(C)c2ccccc2)s1 (centres undefined),0,-,-,-,-,-
CCOC(=O)c1c(C)[nH]c(C)c1S(=O)(=O)N1CCN(C(=O)c2ccco2)CC1,0,0,0,0,0,0
Cc1cc(=O)n(Cc2ccc(F)cc2Cl)c2c1c(C)nn2C,0,?,-,-,?,-
O=C(/C=C/c1cccs1)c1cc(Br)ccc1OC(=O)N1CCOCC1,0,?,16.4µM,0,?,-97.9
CSCC[C@H](NC(=O)c1cccs1)C(=O)N1CCC2(CC1)NCCc1[nH]cnc12,0,0,0,0,0,-85
FC(F)(F)c1cccc(NC(=S)N2CCN(c3cccc(C(F)(F)F)c3)CC2)c1,0,?,0,0,14.6µM,0
NC(=O)CSc1cn(CCNC(=O)c2cccs2)c2ccccc12,-,0,0,0,0,0
SMILES,TDP1 inh,DT40 TDP1 CPT,ELG1 repair inh,Giardia kill,DT40 TDP1 no CPT,IL-1B inflam inh
O=c1c2sc3ccccc3c2n(Cc2ccc(F)cc2)c(=O)n1Cc1ccccc1,0,0,-,-,0,-
Cc1ccc(C)c(N2CCN(CCCNC(=O)c3ccc4nc(C(C)C)oc4c3)CC2)c1,0,7.3µM,-,-,3.7µM,-
COCCCNC(=O)c1ccc(-c2nc3ccccc3nc2-c2ccccc2)cc1,-,?,-,0,23µM,0
C[C@@H]1CN([C@H](C)CO)C(=O)c2cc(NC(=O)Nc3ccc(F)cc3)ccc2O[C@H]1CN(C)C(=O)Nc1ccc(C(F)(F)F)cc1,0,16µM,?,0,21µM,-72
CCCCn1nnnc1C(c1cc2ccccc2o1)N(Cc1ccccc1)Cc1ccccc1 (centres undefined),-,?,-,-,18µM,0
Cc1ccc(C)c(S(=O)(=O)N2CCN(C(=O)C3CCN(c4ncnc5sc(C)c(C)c45)CC3)CC2)c1,0,14.6µM,?,0,10.3µM,?
CCOC(=O)C1=C(C)Nc2ccccc2N/C1=N\S(=O)(=O)c1cc(C(=O)O)ccc1Cl,-,0,0,0,0,0
CCCCCCSc1ccc(-c2nc3ccccn3c2NCCCC)cc1,0,23µM,0,0,15µM,?
COc1cc(C(=O)NC(=S)N(C)Cc2ccccc2)cc(OC)c1OC,0,20.6µM,?,0,8.2µM,0
O=[N+]([O-])c1ccc(S(=O)(=O)NN=Cc2ccc(Cl)c(Cl)c2)cc1,-,?,-,0,?,0
Cc1ccc(C)c(N2CCN(C(=O)c3cc4c(=O)oc5ccccc5c4s3)CC2)c1,0,0,-,-,0,-
COc1ccc(Cc2c(-c3cccc(Cl)c3)nc3ccc(C)cn23)c(C)c1,-,16µM,-,-,21µM,0
Cc1nnc(NC(=O)CSc2nc3c(c(=O)n(C)c(=O)n3C)n2C(C)C)s1,0,0,0,0,0,0
Cc1sc2ncnc(N3CCN(C(=O)c4ccco4)CC3)c2c1C,0,0,12µM,0,21µM,0
CC(=O)c1cnc2nc(SCc3cccc(C)c3)nn2c1C,-,?,0,0,15µM,0
O=C1Nc2ccccc2C12Nc1ccccc1-c1nc3ccccc3n12 (centres undefined),0,?,15µM,0,23µM,0
O=S(=O)(c1ccc(Cl)cc1)N1CCN=C1SCc1ccc(Cl)c(Cl)c1,0,0,0,0,0,0
CC(C)c1ccccc1NC(=O)COc1ccc2c(=O)c(Oc3ccc4ccccc4c3)coc2c1,0,-,?,-,-,-
C=CCN(c1ccccc1)S(=O)(=O)c1cccc(C(=O)NCC(c2ccc(F)cc2)N2CCOCC2)c1 (centres undefined),-,13µM,?,0,16µM,0
CCOc1ccc(-n2ccnc2SCC(=O)Nc2cc(C)ccc2C)cc1,0,?,-,-,?,-
Cc1nn(-c2ccc(N3CCOCC3)nn2)c(C)c1CCC(=O)NCc1ccc(OC(C)C)cc1,0,0,-,-,0,-
CC(=O)OC1c2c(ccc3ccc(=O)oc23)OC(C)(C)C1OC(=O)CC(C)C (centres undefined),0,23µM,0,0,18µM,0
C[C@@H](c1ccccc1)N1C[C@H](COCc2ccccc2)Oc2cc(N3CCC[C@@H]3CO)ccc2S1(=O)=O,-,?,-,-,?,0
O=C(NCc1ccccc1Cl)C1CCN(C(=O)N2CCOc3ccccc32)CC1,0,0,-,-,?,-
